Source: PubChem BioAssay
A selection: hits, their analogues and other compounds. The true share with any hit is near 7.4%.
SMN2 splice enh: qHTS Assay for Enhancers of SMN2 Splice Variant Expression; HEK293 SMN2-luciferase splicing reporter, luminescence, 30-36 h; Potency, µM (doses to about 46.1 µM), for the others: top-dose activity change, positive = activation, most hits filed as activators; 210,000 tested, 2.8% active; AID 1458, 2008; note: % of control where 0% means no effect; nearly all actives have a fitted effect of over 55% in size
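HEK293 cells carry an SMN2 […]–luciferase reporter in which exon 7 inclusion puts luciferase in frame. Cells were plated 10-12 h before compound addition, then incubated 30-36 h at 37C. ONE-Glo luminescence was read; sodium butyrate at 4.5 mM final served as control.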
NPC1 prom act: qHTS Assay for NPC1 Promoter Activators | Huh7 NPC1 promoter luciferase reporter, 24 h | Potency, µM (titrated, usually from 9.22 µM), for inactives: at the top dose activation, hits mostly activators | 320,000 tested, 2.4% active; note: % of control where 0% means no effect; nearly all actives have a fitted effect of over 60% in size
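Compounds in DMSO were transferred onto Huh7 NPC1-luciferase reporter cells pre-incubated 2 h; after 24 h at 37 °C, Amplite reagent was dispensed and luminescence recorded 10 min later.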
Rab9 prom act: qHTS Assay for Rab9 Promoter Activators; Huh7 Rab9 promoter-luciferase reporter, luminescence, 24 h; Potency, µM (top dose mostly 9.22 µM), for the others: top-dose activation, negative = inhibition, usual class: activators; 320,000 tested, 2.8% active; note: % of control where 0% means no effect; nearly all actives have a fitted effect of over 60% in size
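Rab9 promoter-driven luciferase in stably transfected Huh7 cells; 1500 cells/well rested 2 h, exposed to compound in DMSO for 24 h at 37 °C, 5% CO2. Luminescence read 10 min after adding luciferase reagent at ambient temperature.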
ELG1 genotox: qHTS screen for small molecules that induce genotoxicity in human embryonic kidney (HEK293T) cells expressing luciferase-tagged ELG1; AID 504466, 2011; HEK293T ELG1-luciferase reporter, luminescence, 16 h; 330,000 tested, 1.3% active; Potency, µM (highest dose often 46 µM), for inactives: at the top dose activity change, positive = activation, usual class: activators; note: % of control where 0% means no effect; nearly all actives have a fitted effect of over 60% in size
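16 hr compound incubation (37 °C, 5% CO2) of HEK293T cells carrying luciferase-tagged ELG1; luciferase then measured by ONE-Glo luminescence after 30 min at RT.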
FLuc modulator: qHTS profiling assay for firefly luciferase inhibitor/activator using purifed enzyme and Km concentrations of substrates (counterscreen for miR-21 project) | purified FLuc, Km substrates, luminescence inhibition | Potency, µM (doses to about 57.5 µM), for inactives: top-dose activity change, negative = inhibition, hits mostly inhibitors | 360,000 tested, 6.9% active;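 note: plate controls were vehicle for no effect and reference inhibitor for full effect; nearly all actives have a fitted effect of over 55% in size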
Target sequence (P08659 whole entry, looked up): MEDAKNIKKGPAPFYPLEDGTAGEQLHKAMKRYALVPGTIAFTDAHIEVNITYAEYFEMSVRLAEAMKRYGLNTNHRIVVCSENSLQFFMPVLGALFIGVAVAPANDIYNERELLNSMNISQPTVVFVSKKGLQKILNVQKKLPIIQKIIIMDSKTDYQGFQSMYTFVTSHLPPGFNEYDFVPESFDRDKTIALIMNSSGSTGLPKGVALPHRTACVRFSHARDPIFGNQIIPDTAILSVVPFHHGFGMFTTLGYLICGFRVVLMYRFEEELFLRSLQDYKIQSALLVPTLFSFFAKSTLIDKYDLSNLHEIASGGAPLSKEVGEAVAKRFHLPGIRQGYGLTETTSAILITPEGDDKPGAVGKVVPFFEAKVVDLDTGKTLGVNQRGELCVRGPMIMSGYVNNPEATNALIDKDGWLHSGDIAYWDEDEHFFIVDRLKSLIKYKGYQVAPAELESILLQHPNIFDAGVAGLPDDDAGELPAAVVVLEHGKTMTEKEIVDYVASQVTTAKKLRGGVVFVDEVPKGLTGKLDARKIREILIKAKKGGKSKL
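Purified P. pyralis luciferase (10nM final) with 10uM D-luciferin and 10uM ATP (Km levels) in 50mM Tris acetate pH 7.5, 10mM Mg acetate, 0.01% Tween-20, 0.05% BSA; qHTS 6-point titration, ~60 µM downward; luminescence read.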
* hit, by the source's call; ? = inconclusive; . = not tested or not shown; [ ] = dose if it differs, or a comment. Calls come from the whole dose curve; as a rule, active = well fitted curve in the direction sought with a large enough effect; inconclusive = small, poorly fitted or top-dose-only effect, or another doubt; inactive = no such curve, though single readings can be large; an effect the other way counts as inactive or inconclusive. Potency is the fitted concentration of half-maximal effect.

SMILES	SMN2 splice enh	NPC1 prom act	Rab9 prom act	ELG1 genotox	FLuc modulator
CCOc1ccc2nc(NC(=O)CSc3nnc(-c4ccncc4)n3CC3CCCO3)sc2c1 (stereo unspecified)	13%	?	?	?	2.4µM*
O=C(OCC(=O)c1ccc[nH]1)C1=COCCO1	.	-2%	1%	4%	-13%
CCN(CCn1cccn1)C(=O)c1cc(COc2ccc(F)cc2Cl)on1	-7%	-1%	-3%	0%	?
O=C(/C=C/c1ccco1)Nc1cc(Cl)ccc1C(=O)O	3%	3%	-4%	1%	19µM*
Cc1cc(F)ccc1NC(=O)Cn1cc(S(=O)(=O)NC(C)C)c(S(=O)(=O)NC(C)C)c1	.	.	.	.	-1%
CS(=O)(=O)c1ccc2nc(NC(=O)c3cc([N+](=O)[O-])cc([N+](=O)[O-])c3)sc2c1	.	12%	2%	-2%	?
CN(C)c1ccc(C(=S)Nc2ccccc2)cc1	26%	2.8µM*	1µM*	?	1.5µM*
O=C(CSC(=S)N1CCSCC1)c1ccc(Cl)cc1	16µM*	3.2µM*	1.6µM*	?	3µM*
CC(=O)Oc1cccc(C(=O)Nc2ccc(NC(=O)c3cccs3)cc2)c1	.	4.5µM*	?	?	-1%
CCCN1CCN(C(=O)CCn2c(=O)c3cccn3c3cccnc32)CC1	.	0%	-2%	0%	0%
O=C(NC(N1CCOCC1)C(Cl)(Cl)Cl)c1ccco1 (stereo unspecified)	.	?	?	16µM*	8.5µM*
CC(=O)c1ccc(NC(=O)c2onc(C)c2Cl)cc1	.	1.4µM*	0.63µM*	?	?
CCN(CC)C(=O)C1=C(C)Nc2nc3ccccc3n2C1c1ccccc1F (stereo unspecified)	-12%	.	.	.	-2%
O=[N+]([O-])c1ccc2nc(-c3ccccc3[N+](=O)[O-])[nH]c2c1	-5%	1%	12%	-12%	?
CCOc1ccccc1N(CC)C(=O)Cn1ncc2c([nH]c3ccccc32)c1=O	.	.	.	.	-1%
O=C(CSc1ccc(Cl)cc1)Nc1ccc(NC(=O)c2ccco2)cc1	?	17%	20%	3%	12%
O=C(CN1CCCCCC1)Nc1ccccc1[N+](=O)[O-]	.	2%	4%	-2%	2%
Cc1sc2nc(C)n(/N=C/N(C)C)c(=O)c2c1C	.	3%	1%	3%	-2%
NC(=O)c1cccnc1Nc1ccccc1F	21%	17%	15%	?	-14%
CCNC(=S)Nc1ccc(NC(=O)c2ccccc2O)cc1	.	15%	-1%	0%	12µM*
CCN(CC)C(=O)c1cc2sc3ccccc3c2s1	25%	2.8µM*	3.2µM*	?	9.5µM*
O=C(Nc1ccccc1-c1ccccc1)C12CC3CC(CC(C3)C1)C2	-20%	3%	4%	3%	?
COc1ccc(C(=O)Nc2ccccc2C(=O)O)cc1Cl	-2%[1.84 µM]	?	3.5µM*	?	5.4µM*
Cc1cccc(-n2ncc3c(NCCOCCO)ncnc32)c1	.	.	.	.	19µM*
COc1ccc2c(c1)N(CC[C@H]1CCCCN1C)c1ccccc1S2	-16%[9.22 µM]	.	.	.	.
SMILES	SMN2 splice enh	NPC1 prom act	Rab9 prom act	ELG1 genotox	FLuc modulator
CN(C)c1ccc(CC(=O)c2nc3ccccc3s2)cc1	-6%	?	2.5µM*	?	8.5µM*
COc1ccc(Cc2nc(-c3cccc(C)c3)no2)cc1	24%	?	?	?	13µM*
NC(=O)c1ccc(-c2noc(-c3ccccc3F)n2)cc1	.	0.32µM*	0.32µM*	?	3µM*
O=C(Nc1ccon1)c1cnc2sccn2c1=O	.	21%	12%	1%	-20%
O=C(COC(=O)c1n[nH]c2ccccc12)NC1CCCCC1	.	.	.	0%	.
CC1CCc2c(sc3nnn(Cc4ccccc4Cl)c(=O)c23)C1 (stereo unspecified)	-5%	.	.	.	-10%
COC(=O)c1ccccc1NC(=O)Nc1cccnc1	9%	11%	4%	0%	15µM*
O=C(Nc1ccc2oc(-c3cccnc3)nc2c1)c1ccc(Br)o1	-26%	6%	-1%	8%	-11%
O=C(/C=C/c1ccco1)Nc1ccccc1C(=O)Nc1cccc(C(=O)O)c1	.	2%	1%	4%	3µM*
Cn1/c(=N/N=C/c2ccc(N3CCOCC3)cc2)sc2ccccc21	26%	?	30%	13%	3µM*
COc1cccc(/C=C2/C(=O)NN(c3ccc(Br)cc3)C2=O)c1O	.	-3%	-2%	2%	1.9µM*
COc1ccc2oc(C(=O)OCC(=O)NCC3CCCO3)c(C)c2c1 (stereo unspecified)	.	-1%	-1%	17%	?
Cc1cc(C)n(-c2ccc(C(=O)Nc3nnc(C)s3)cc2)n1	2%	13%	?	?	13µM*
O=C(Nc1ccc(NC(=O)c2cccs2)cc1)c1ccc(Br)cc1	6%	.	.	.	-5%
COc1ccc(Nc2cc(C(=O)NCc3ccco3)c3ccccc3n2)c(OC)c1	4%	-3%	-3%	-6%	15µM*
COc1ccc(NC(=O)c2ccccc2F)cc1Cl	?	2.2µM*	2.2µM*	9.2µM*	9.5µM*
Cc1cc(NC(=O)n2ncc3c(C)cccc32)ccc1Br	.	.	.	.	-2%
CCN(CC)c1ccc2c(C)c(-c3ccc(N)cc3)c(=O)oc2c1	?	23%	24%	6%	24µM*
N=c1oc2ccccc2cc1C(=O)Nc1ccc(F)cc1	.	0.79µM*	0.5µM*	5.2µM*	0.85µM*
COc1ccc(-n2cc(CNCCc3cscn3)c(-c3ccccc3Cl)n2)cc1	.	-1%	0%	-2%	24µM*
Cc1nc(CCNC(=O)c2cc(COc3ccc(F)cc3Cl)on2)sc1C	.	22%	12%	-4%	21µM*
CNCc1ccccc1Sc1cc(O)ccc1O	-14%	7%	-1%	7%	9.5µM*
CN(C)S(=O)(=O)N1CCC(Oc2cccc(C(=O)N3CCCCCCC3)c2)CC1	.	1%	-1%	-3%	-2%
Nc1[nH]c(=O)nc2c1ncn2[C@H]1O[C@@H](CO)[C@@H](O)[C@@H]1O	-2%[9.22 µM]	.	.	.	.
O=C1/C(=C/c2cccs2)Sc2ccccc21	?	14%	?	?	1.1µM*
CN1CCSc2ccc(C(=O)Nc3cccc(F)c3)cc21	.	1.4µM*	1µM*	2.1µM*	1.7µM*
Cc1ccc(NC(=O)c2ccc(CSc3nccc(C)n3)cc2)cc1	.	19%	9%	-5%	?
